In PubChem BioAssay:
Calls of active or inactive are those of the source.

Legend:
[1] = E. coli DRC41 culture turbidity changes, primary screen, E. coli filamentation inducer project, strain DRC41, OD650, 48 h (AID 1152);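 note: E. coli MC1000 strain DRC41 lacking acrAB efflux pump and sulA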; conditions: E. coli DRC41 (acrAB sulA), higher = more signal, called active from +8 up or from −8 down
[2] = small-molecule binders of probe aLefty1, primary screen, biochemical, small-molecule microarray, 635/667 nm fluorescence (AID 1153); conditions: higher = more signal;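 note: score merges spot fluorescence with signal-to-noise ratio from the scanned slide images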
[3] = PSAC antagonists in infected red cells, primary screen, cell-based, P. falciparum Indochina, OD700, 1 h (AID 1154); conditions: P. falciparum Indochina infected RBC osmotic lysis, higher = more signal, called active from +8 up or from −8 down
[4] = PSAC antagonists in infected red cells, primary screen, cell-based, P. falciparum Indochina, OD700, 2 h (AID 1155);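 note: lysis reports solute entry through the parasite surface anion channel PSAC; channel blockers reduce lysis of infected cells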; conditions: P. falciparum Indochina infected erythrocytes, osmotic lysis OD700; higher = more signal, called active from +8 up or from −8 down
[5] = osmotic lysis modulators in infected erythrocytes, primary screen, PSAC antagonist project, cell-based, P. falciparum Indochina, OD700, 3 h (AID 1156); conditions: higher = more signal, called active from +8 up or from −8 down
[6] = PSAC antagonists in infected red cells, primary screen, cell-based, P. falciparum Indochina, OD700, 18 h (AID 1157); conditions: P. falciparum Indochina infected erythrocytes, osmotic lysis OD700, 18 h; higher = more signal, called active from +8 up or from −8 down
[7] = modulators of S6 phosphorylation in cells, primary screen, cell-based, A549, cytoblot, luminescence, serum-stimulated (AID 1158); conditions: A549 phospho-S6 cytoblot, 5 h, higher = more signal;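 note: serum-stimulated A549 lung adenocarcinoma cells; signal is phosphorylated S6 detected by cytoblot immunostaining with HRP secondary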
[8] = target: NADPH oxidase 2 (Homo sapiens) (UniProt P04839); test: NOX2-dependent H2O2 signal modulators, primary screen, NOX inhibitor project, cell-based, HEK293-NOX2, PMA-stimulated, Amplex Red fluorescence (AID 1159); conditions: 45 min, higher = more signal, called active from +8 up or from −8 down; note: test concentration not given here
Chain of NADPH oxidase 2 (Homo sapiens) (P04839 whole entry, looked up): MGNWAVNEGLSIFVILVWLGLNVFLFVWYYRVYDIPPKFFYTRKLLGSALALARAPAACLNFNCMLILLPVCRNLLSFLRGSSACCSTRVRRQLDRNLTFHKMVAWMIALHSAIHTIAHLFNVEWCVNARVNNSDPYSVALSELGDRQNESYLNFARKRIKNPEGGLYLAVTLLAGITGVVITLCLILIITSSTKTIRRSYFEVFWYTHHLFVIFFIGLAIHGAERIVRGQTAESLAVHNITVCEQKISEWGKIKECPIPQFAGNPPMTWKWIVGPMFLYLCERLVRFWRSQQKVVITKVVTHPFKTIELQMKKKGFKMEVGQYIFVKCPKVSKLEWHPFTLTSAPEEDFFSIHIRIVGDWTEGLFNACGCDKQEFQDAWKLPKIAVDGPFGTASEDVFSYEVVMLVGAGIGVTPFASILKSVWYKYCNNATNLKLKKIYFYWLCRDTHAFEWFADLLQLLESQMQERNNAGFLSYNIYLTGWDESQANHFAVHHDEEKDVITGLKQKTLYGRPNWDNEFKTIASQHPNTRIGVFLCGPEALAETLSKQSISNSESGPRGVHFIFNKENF

[9] = target: NADPH oxidase 4 (Homo sapiens) (UniProt Q9NPH5); test: NOX4-dependent H2O2 signal modulators, primary screen, NOX inhibitor project, cell-based, HEK293-NOX4, tetracycline-induced, Amplex Red fluorescence (AID 1160); conditions: 45 min, higher = more signal, called active from +8 up or from −8 down
Chain of NADPH oxidase 4 (Homo sapiens) (Q9NPH5 whole entry, looked up): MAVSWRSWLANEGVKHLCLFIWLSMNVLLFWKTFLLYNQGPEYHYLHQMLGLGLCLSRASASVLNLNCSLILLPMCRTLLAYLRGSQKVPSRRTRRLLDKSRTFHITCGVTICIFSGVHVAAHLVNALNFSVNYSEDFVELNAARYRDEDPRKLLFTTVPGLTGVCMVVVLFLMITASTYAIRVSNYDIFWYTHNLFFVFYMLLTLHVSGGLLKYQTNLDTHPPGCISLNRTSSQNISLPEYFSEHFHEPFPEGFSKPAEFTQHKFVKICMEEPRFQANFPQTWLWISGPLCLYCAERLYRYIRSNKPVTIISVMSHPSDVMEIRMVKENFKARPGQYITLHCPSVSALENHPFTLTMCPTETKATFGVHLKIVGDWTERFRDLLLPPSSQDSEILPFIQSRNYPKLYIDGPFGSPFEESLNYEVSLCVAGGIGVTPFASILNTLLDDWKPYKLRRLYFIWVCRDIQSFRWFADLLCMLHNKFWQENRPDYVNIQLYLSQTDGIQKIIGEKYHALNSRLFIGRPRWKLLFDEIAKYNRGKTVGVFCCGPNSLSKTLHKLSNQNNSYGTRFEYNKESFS

[10] = target: NADPH oxidase 5 (Homo sapiens) (UniProt Q96PH1); test: NOX5-dependent H2O2 signal modulators, primary screen, NOX inhibitor project, cell-based, HEK293-NOX5, Amplex Red fluorescence (AID 1161); conditions: HEK293-NOX5, ionomycin, 45 min, higher = more signal
Chain of NADPH oxidase 5 (Homo sapiens) (Q96PH1 whole entry, looked up): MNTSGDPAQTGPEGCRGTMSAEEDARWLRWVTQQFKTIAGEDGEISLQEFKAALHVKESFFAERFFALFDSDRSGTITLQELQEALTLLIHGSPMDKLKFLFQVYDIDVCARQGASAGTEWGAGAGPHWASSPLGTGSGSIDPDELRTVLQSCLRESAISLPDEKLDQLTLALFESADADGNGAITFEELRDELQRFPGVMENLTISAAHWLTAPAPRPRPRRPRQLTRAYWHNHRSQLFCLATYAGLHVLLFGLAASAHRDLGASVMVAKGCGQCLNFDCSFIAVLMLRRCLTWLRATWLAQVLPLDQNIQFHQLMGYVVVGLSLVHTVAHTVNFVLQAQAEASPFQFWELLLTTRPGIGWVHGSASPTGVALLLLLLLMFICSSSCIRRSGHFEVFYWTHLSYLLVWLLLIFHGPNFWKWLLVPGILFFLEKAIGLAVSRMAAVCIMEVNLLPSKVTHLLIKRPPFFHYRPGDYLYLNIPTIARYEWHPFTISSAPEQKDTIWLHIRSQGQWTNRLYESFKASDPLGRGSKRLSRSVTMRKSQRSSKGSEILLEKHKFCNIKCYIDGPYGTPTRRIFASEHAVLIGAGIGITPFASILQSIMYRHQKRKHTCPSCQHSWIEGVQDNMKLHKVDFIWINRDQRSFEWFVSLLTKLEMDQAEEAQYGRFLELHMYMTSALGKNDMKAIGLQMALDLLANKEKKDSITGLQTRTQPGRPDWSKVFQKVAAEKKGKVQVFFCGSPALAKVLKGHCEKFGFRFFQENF

[11] = A549 cell viability effects, profiling panel, calcein-AM fluorescence, 48 h, basal (AID 1162); conditions: higher = more signal; note: test concentration not given here
[12] = adipocyte viability effects, profiling panel, cell-based, 3T3-L1 adipocytes, calcein-AM fluorescence, 48 h, basal (AID 1163); conditions: 3T3-L1 adipocytes viability, higher = more signal; note: test concentration not given here
[13] = HepG2 cell viability effects, profiling panel, calcein-AM fluorescence, 48 h, basal (AID 1164); conditions: higher = more signal; note: test concentration not given here
[14] = MM1S cell viability effects, profiling panel, calcein-AM fluorescence, 48 h, basal (AID 1165); conditions: higher = more signal;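 note: viability of MM1S multiple myeloma cells under basal unstimulated conditions; test concentration not given here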
[15] = basal RPMI8226 viability, no added stimulus, profiling panel, cell-based, calcein-AM fluorescence, 48 h, PK04 Diversity Set (AID 1166); conditions: RPMI8226 myeloma viability, higher = more signal;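 note: cells grown under basal conditions without added stimulus; test concentration not given here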
[16] = basal HepG2 mitochondrial membrane potential changes, profiling panel, cell-based, JC-1 fluorescence, 24 h, 100 nL compound (AID 1167); conditions: higher = more signal; note: test concentration not given here
[17] = basal 3T3-L1 adipocyte mitochondrial potential changes, profiling panel, cell-based, JC-1 fluorescence, 3T3-L1 adipocytes, 24 h, 100 nL compound (AID 1168); conditions: JC-1 mitochondrial fluorescence, higher = more signal, called active from +8 up or from −8 down; note: test concentration not given here
[18] = basal RPMI8226 mitochondrial membrane potential changes, profiling panel, cell-based, JC-1 fluorescence, 24 h, 100 nL compound (AID 1169); conditions: RPMI8226 myeloma, JC-1 mitochondrial potential fluorescence, higher = more signal; note: test concentration not given here
[19] = basal MM1S mitochondrial membrane potential changes, profiling panel, cell-based, JC-1 fluorescence, 24 h, 100 nL compound (AID 1170); conditions: higher = more signal; note: test concentration not given here
[20] = A549 lung cancer cell viability effects, profiling panel, resazurin fluorescence, 24 h, PK04 Diversity Set (AID 1171); conditions: higher = more signal, called active from +8 up or from −8 down; note: test concentration not given here

Row | SMILES | z-score [1] | composite z-score [2] | z-score [3] | z-score [4] | z-score [5] | z-score [6] | z-score [7] | z-score [8] | z-score [9] | z-score [10] | z-score [11] | z-score [12] | z-score [13] | z-score [14] | z-score [15] | z-score [16] | z-score [17] | z-score [18] | z-score [19] | z-score [20]
1 | CC(=O)NCCCC[C@@H]1NC(=O)[C@@H]2C[C@H](C(=O)NCCCCCC[N+](C)(C)C)[C@H](c3ccc(O)cc3)N2C1=O | -0.303 (inactive) | 0.102 | 1.5 (inactive) | 0.0681 (inactive) | -3.5 (inactive) | 0.0574 (inactive) | -0.879 | 0.881 (inactive) | 0.983 (inactive) | 0.139 | 0.131 | -0.348 | -0.611 | 0.258 | -0.539 | -1.33 | 0.164 (inactive) | 0.169 | -0.5 | -0.557 (inactive)
2 | COc1ccc([Si](C)(C)[C@H]2[C@H](CCn3cc([C@H](O)c4ccccc4)nn3)O[C@@]3(C(=O)N(c4ccccc4)c4ccccc43)[C@@H]2C)cc1 | 1.13 (inactive) | 0.0004 | 6.6 (inactive) | 1.67 (inactive) | 0.56 (inactive) | 1.23 (inactive) | 0.448 | 1.47 (inactive) | 1.3 (inactive) | 1.33 | -0.13 | 0.885 | -1.31 | -0.54 | -3.18 | 1.63 | 0.291 (inactive) | -0.932 | -0.794 | -0.853 (inactive)
3 | O=C1OCCC=C[C@H]2OC34C=CCN(CCN5CCOCC5)C(=O)[C@H]3N(CCCO)C(=O)[C@@H]4C12 (stereo not given in full) | 0.274 (inactive) | -0.0464 | 0.377 (inactive) | -1.35 (inactive) | 0.901 (inactive) | -1.73 (inactive) | 0.41 | -0.433 (inactive) | -1.97 (inactive) | -0.183 | 0.531 | 0.473 | 0.127 | -0.0305 | -0.0605 | -0.338 | 1.33 (inactive) | 0.398 | -0.139 | -0.784 (inactive)
4 | O=c1cccc(-c2ccccc2C(F)(F)F)o1 | -0.934 (inactive) | 0.69 | 0.168 (inactive) | 0.761 (inactive) | -0.627 (inactive) | 0.341 (inactive) | -0.67 | 0.409 (inactive) | 0.0518 (inactive) | -0.982 | -0.976 | -0.0994 | 0.21 | 0.634 | -0.475 | -0.72 | 0.254 (inactive) | 0.835 | -1.3 | -0.262 (inactive)
